Bioassay records from PubChem.
MBNL1 CUG block – blocks human MBNL1 binding to CUG repeat RNA. Q9NR56. TR-FRET MBNL1-His/biotin-(CUG)12 binding, 665/545 ratio. Potency, µM (series often up to 57.5 µM), for inactives: at the highest dose activity change, negative = inhibition, hits mostly inhibitors. 280,000 compounds, 0.036% hits; active = well fitted inhibition curve with a large enough effect in the signal ratio, with a control signal flat, not every such curve was filed as active; inconclusive = small, poorly fitted or top-dose-only effect, or effect the other way, or a change in a side signal; inactive = no such curve, though single readings can be large or run the other way; the % refers to the signal ratio
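Compounds (final 92 nM to 58 uM) are added to His-tagged MBNL1 and biotin-(CUG)12, then terbium anti-His antibody and streptavidin-XL665 (5 nM final). After 60 min at room temperature, the 665/545 nm ratio is read.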
GLS inhibitor – inhibitors of human glutaminase (GLS). O94925. GLS enzymatic activity, qHTS titration. Potency, µM (doses to about 45.5 µM), without a hit: top-dose activity change, negative = inhibition, hits mostly inhibitors. 410,000 compounds, 0.21% hits. AID 624170
Target sequence (O94925 whole entry, looked up): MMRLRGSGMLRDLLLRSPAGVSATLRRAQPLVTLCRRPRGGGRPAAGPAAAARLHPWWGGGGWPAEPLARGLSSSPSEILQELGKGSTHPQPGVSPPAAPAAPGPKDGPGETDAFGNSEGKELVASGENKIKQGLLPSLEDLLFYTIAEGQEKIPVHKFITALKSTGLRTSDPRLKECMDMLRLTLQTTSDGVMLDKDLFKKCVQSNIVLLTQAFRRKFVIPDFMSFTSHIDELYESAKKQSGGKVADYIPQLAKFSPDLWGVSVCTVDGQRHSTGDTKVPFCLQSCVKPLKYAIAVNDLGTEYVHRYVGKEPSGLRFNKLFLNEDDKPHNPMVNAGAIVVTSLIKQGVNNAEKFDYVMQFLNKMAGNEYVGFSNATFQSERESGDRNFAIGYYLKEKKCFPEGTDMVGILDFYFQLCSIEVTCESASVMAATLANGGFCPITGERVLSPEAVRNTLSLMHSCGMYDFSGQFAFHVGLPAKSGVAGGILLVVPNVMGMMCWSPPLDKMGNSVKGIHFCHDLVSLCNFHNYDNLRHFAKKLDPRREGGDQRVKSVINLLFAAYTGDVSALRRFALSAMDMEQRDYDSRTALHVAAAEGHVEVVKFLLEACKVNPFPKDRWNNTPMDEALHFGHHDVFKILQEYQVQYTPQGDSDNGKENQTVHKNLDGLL
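Human kidney-isoform GLS in 45 mM KH2PO4 pH 8.2, 0.02% Tween-20, with compound, started with 1mM L-Glutamine (added stock). Glutamate oxidase/HRP/Amplex red coupled fluorescence read at start and after 30 min at RT.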
Chronic BCR inh – chronic active BCR signaling inhibition; 340,000 compounds, 0.05% hits; Potency, µM (top dose mostly 46.1 µM), for inactives: at the highest dose activity change, negative = inhibition, actives largely listed as inhibitors; ABC-DLBCL IkBa-CBG/CBR reporter, luminescence ratio, 4 h; active = well fitted inhibition curve with a large enough effect in the signal ratio, with a control signal flat, not every such curve was filed as active; inconclusive = small, poorly fitted or top-dose-only effect, or effect the other way, or a change in a side signal; the % refers to the signal ratio;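 also: plate controls were basal doxycycline-induced cells for no effect and cells given 10 µM MG132 for full effect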
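Concentration-response series (up to 46 uM) were applied to TMD8 dual-reporter cells for 4 h at 37C with doxycycline. Green/red ratio, after filter-overlap correction, defined %Activity; red signal alone was normalised to basal cells and zero luminescence.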
Anesthetic bind – binds horse apoferritin like a general anesthetic; P02791; apoferritin/1-aminoanthracene competitive binding, fluorescence; Potency, µM (titrated, usually from 77.5 µM), inactives show top-dose activity change, negative = displacement, usual class: inhibitors; 350,000 compounds, 0.074% hits; also: nearly all actives have a fitted effect of over 20% in size
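Steps: apoferritin (10 uM) was premixed with half-saturated 1-AMA in PBS, compounds were pin-transferred, plates stood 10 min at room temperature, fluorescence was read at 380/535 nm, and curves were fitted with a Hill equation.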
B2AR arrestin – recruits beta-arrestin to the human beta2-adrenergic receptor; P07550; beta-arrestin recruitment to beta2AR, cell-based reporter; Potency, µM (series often up to 46.1 µM), for the others: top-dose activation, most hits filed as activators; 330,000 compounds, 0.02% hits; AID 492947;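 also: 0% = DMSO controls and full agonism = EC100 isoproterenol or metaproterenol; nearly all actives have a fitted effect of over 65% in size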
* marks the source's active call; other numbers are inactive results; ? = inconclusive; / = no result shown; ! = repeats disagree. In the library only some 0.35% were active in any assay of this set; here they are far more common. Unless noted, calls follow the shape of the dose curve; as a rule, active = well fitted curve in the direction sought with a large enough effect; inconclusive = small, poorly fitted or top-dose-only effect, or another doubt; inactive = no such curve, though single readings can be large; an effect the other way counts as inactive or inconclusive. Unless noted, % is scaled to controls: 0 for no effect and ±100 for the full control effect; potency is read from the fitted curve at half-maximal effect.

SMILES	MBNL1 CUG block	GLS inhibitor	Chronic BCR inh	Anesthetic bind	B2AR arrestin
OCc1cc2c(cn1)[nH]c1ccccc12	/	/	/	35%	/
CC1=NN(c2cccc(C(=O)O)c2)C(=O)/C1=C\C=C/c1ccccc1	2%	16µM*	?	-5%	5%
CN1C2CCC1CC(NC(=O)n1c(=O)[nH]c3ccccc31)C2 (stereo unspecified)	/	-3%	/	/	/
CCOC(=O)CCCCC(=O)c1[nH]c(=O)[nH]c1CSc1nc(-c2ccccc2)c(C#N)c(=O)[nH]1	7.1µM*	36%	-6%	-4%	0%
O=C(N/N=C/c1ccc(O)c(O)c1)c1cc(-c2ccccc2)nc2ccccc12	4%	13µM*	1%	-24%	0%
CCOC(=O)C1=C(C)N=c2s/c(=C3\C(=O)Nc4ccccc43)c(=O)n2C1c1ccc2c(c1)OCO2 (stereo unspecified)	?	3%	-21%	-3%	-1%
COc1cc(OC)cc(C(=O)N/N=C/c2ccc(OC)c(COc3ccc(F)cc3)c2)c1	-5%	-12%	10µM*	-9%	0%
Nc1ccc(Br)c2c1C(=O)c1ccccc1C2=O	?	-2%	?	?	-1%
CCOC(=O)[C@@H](N)CS	/	-13%	/	/	/
O=C(Nc1ccccc1)Nc1ccc2ocnc2c1	-4%	20µM*	?	-2%	0%
C[N+](C)(C)CC(=O)N1CCN(c2ccc3ccccc3n2)CC1	-2%	-5%	?	-2%	0%
COc1ccc(-c2nc(CS(=O)CC(=O)NCc3ccccc3Cl)c(C)o2)cc1OC (stereo unspecified)	/	0%	/	0%	/
Cc1ccc(/C=C/C(=O)c2ccc(C)cc2)cc1	13%	5%	-6%	-11%	0%
NC(=O)c1ccc(N2CCN(c3ccccc3F)CC2)c([N+](=O)[O-])c1	?	-1%	?	-14%	0%
CC[N+](CC)(CC)CCOC(=O)C(C1CCCC1)C1CCCC1	/	2%	/	/	/
Cc1cc(Cl)ccc1NS(=O)(=O)c1ccc2c(c1)CC(C)N2C(=O)C1CCC1 (stereo unspecified)	/	18%	/	1%	/
O=C1OC(c2ccc3ccccc3c2O)(c2ccc3ccccc3c2O)c2ccccc21	/	11µM*	/	/	/
CCOC(=O)CSC1=Nc2ccccc2C2=NC(CC(=O)NCc3ccc4c(c3)OCO4)C(=O)N12 (stereo unspecified)	-2%	?	1%	-14%	0%
Cc1onc(-c2ccccc2)c1-c1nc2cc(Cl)ccc2c(=O)o1	/	0%	13µM*	0%	-1%
O=C(Nc1ccc(/C=C/c2ccc(NC(=O)c3cc(S(=O)(=O)O)c4cccnc4c3O)cc2S(=O)(=O)O)c(S(=O)(=O)O)c1)c1cc(S(=O)(=O)O)c2cccnc2c1O	/	-117%	/	/	/
COc1cc(CC2COC(c3ccc(O)c(OC)c3)C2COC(C)=O)ccc1O (stereo unspecified)	2%	11µM*	?	4%	0%
CSC1=C(C#N)C(c2ccc(Cl)cc2)C2=C(CC(C)(C)CC2=O)N1 (stereo unspecified)	3%	-6%	-1%	-21%	1%
Cn1c(NCCCCO)nc2c1c(=O)n(Cc1ccc(Cl)cc1)c(=O)n2C	/	13µM*	/	-3%	/
COc1ccc(C)cc1NC(=O)C(=O)NCC(c1cccnc1)N1CCN(c2ccccc2F)CC1 (stereo unspecified)	/	-2%	/	6%	/
CC[C@@H]1OC(=O)C[C@H](O)[C@@H](C)[C@@H](O[C@H]2O[C@@H](C)[C@H](O[C@@H]3C[C@](C)(O)[C@H](O)[C@@H](C)O3)[C@@H](N(C)C)[C@@H]2O)[C@@H](C=O)C[C@@H](C)C(=O)/C=C/C(C)=C[C@@H]1CO[C@H]1O[C@@H](C)[C@H](O)[C@H](OC)[C@@H]1OC	/	21%	/	/	/
SMILES	MBNL1 CUG block	GLS inhibitor	Chronic BCR inh	Anesthetic bind	B2AR arrestin
CC(=O)Nc1cccc(NC(=O)CSc2cn(CC(=O)N3CCCCCC3)c3ccccc23)c1	/	8%	/	2%	/
N#CC(C(=S)Nc1ccccc1)c1nc2ccccc2[nH]1 (stereo unspecified)	28%	?	?	-18%	1.8µM*
Cc1ccc(-c2ccc(=O)n(CC(=O)NCc3ccco3)n2)cc1	21%	3%	-14%	8.9µM*	-1%
FC(F)C(F)(F)C(F)(F)C(F)(F)c1cc(-c2ccccc2)n[nH]1	0%	-10%	?	14µM*	0%
Cc1cccc(C)c1Nc1sc(C(=O)c2ccccc2)c(N)c1C(=O)Nc1ccc(F)cc1	/	0%	?	?	/
COc1cc(CNCCNC(=O)c2nonc2N)ccc1OCc1ccc(Cl)cc1	3%	4%	?	13µM*	0%
O=C(N/N=C\c1ccc(O)c([N+](=O)[O-])c1)c1ccccc1-n1cccc1	/	33%	-1%	-2%	0%
Nc1ccc(O)c2c1C(=O)c1ccccc1C2=O	?	7.9µM*	11%	-14%	1%
COc1ccc2ccccc2c1/C=N/Nc1cccc(C(=O)O)c1	?	7.9µM*	?	-4%	-1%
CCSS(=O)(=O)c1cccc2cccnc12	?	10µM*	?	-4%	3%
CCCNC(=O)NNC(=O)c1ccc(F)cc1	/	11µM*	-8%	-3%	0%
O=c1cc(-c2ccccc2)oc2cc(O)c(O)c(O)c12	/	13%	12%	/	-1%
NC(=O)c1cc[n+](CC2=C(C(=O)O)N3C(=O)[C@@H](NC(=O)C(c4ccccc4)S(=O)(=O)[O-])[C@H]3SC2)cc1 (stereo partly specified)	4%	0.79µM*	5%	5%	0%
Cc1cc(C)c(S(=O)(=O)c2ccc(F)cc2C)c(Cl)n1	-2%	16µM*	?	-3%	1%
Cc1ccc(N2C(=O)NC3(CCCCC3)C2=O)cc1	-4%	-5%	?	-11%	-3%
Oc1c(N=Nc2nn[nH]n2)ccc2ccccc12	/	20µM*	/	/	/
NC(=S)NNc1ccnc2cc(Cl)ccc12	6%	6.3µM*	?	-13%	0%
CCCC[n+]1c2ccccc2cc2ccccc21	17%	5.6µM*	?	226%	0%
CCOC(=O)c1cnc2c(OC)cccc2c1N1CCN(c2ccccc2F)CC1	/	-2%	/	8.9µM*	/
COc1cc(-c2nc3ccc(C)cn3c2Nc2ccc3c(c2)OCCO3)ccc1O	60%	13µM*	?	-2%	1%
Oc1cc(CNCc2ccccc2)c(O)cc1CNCc1ccccc1	/	18µM*	/	/	/
N#Cc1ccc(NC(=O)COC(=O)C2CCC2)cc1	/	2%	/	/	/
Nc1nnc(CSCc2ccccc2Cl)s1	/	-2%	-10%	?	0%
COc1cc2c(c(OC)c1OC)-c1c(cc3c(c1OC)OCO3)CC(C)C(C)(O)C2 (stereo unspecified)	/	-6%	/	/	/
